Here are results for 18 molecules from PubChem BioAssay (Tox21).

Structures are written as SMILES. Where “and” joins values, the source holds several entries; their conditions need not be identical. Identical values can stand only once. Calls of active or inactive are those of the source. Unless noted, calls come from the whole dose curve; as a rule, active = well fitted curve in the direction sought with a large enough effect in the repeat runs; inconclusive = weak or mixed curves; inactive = no such curve, though single readings can be large; an effect the other way counts as inactive or inconclusive.

Test [1] in a line: qHTS assay to identify small molecule antagonists of the thyroid receptor (TR) signaling pathway - cell viability counter screen (AID 743064). Note: nearly all actives have a fitted effect of over 50% in size. Note: potency is the fitted concentration of half-maximal effect. A digest of the protocol:
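CellTiter-Fluor readout, 30 min at 37 °C/5% CO2, following 23.5 h incubation of GH3.TRE-Luc cells with test compound and 1 nM T3 (final).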
In general terms: Quantitative high-throughput screening tests each substance at several concentrations.

Test [2] in a line: qHTS assay to identify small molecule antagonists of the thyroid receptor (TR) signaling pathway (AID 743065). Note: nearly all actives have a fitted effect of over 55% in size. Note: potency is the fitted concentration of half-maximal effect. In short, it runs like this: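 Antagonism measured as loss of luciferase signal in GH3 cells stably carrying a TRE-luciferase reporter, co-treated with compound and T3 (1 nM final) for 23.5 h at 37 C. Viability was read in the same well by CellTiter-Fluor.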
Test [3] has as its system thyroid hormone receptor (rat, GH3 cells). Nature of the test: qHTS assay to identify small molecule agonists of the thyroid receptor (TR) signaling pathway (AID 743066; calls by dose curve).
Test [4] is described as follows: qHTS assay to identify small molecule antagonists of the estrogen receptor alpha (ER-alpha) signaling pathway - cell viability counter screen (AID 743074; calls by dose curve;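 note: HEK293 cells carrying ER-alpha-UAS-bla reporter stimulated with 17beta-estradiol; nearly all actives have a fitted effect of over 45% in size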).
Test [5] in a line: qHTS assay to identify small molecule antagonists of the estrogen receptor alpha (ER-alpha) signaling pathway using the BG1 cell line - cell viability counter screen (AID 743081).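 Note: compound given together with 17beta-estradiol as the ER stimulus; nearly all actives have a fitted effect of over 45% in size.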 Note: potency is the fitted concentration of half-maximal effect.
Test [6] concerns the target Aromatase (Homo sapiens) (UniProt P11511). In words: qHTS assay to identify aromatase inhibitors (AID 743083). Note: nearly all actives have a fitted effect of over 55% in size. Note: potency is the fitted concentration of half-maximal effect.
Test [7] deals with Estrogen receptor (Homo sapiens) (UniProt P03372). In words: qHTS assay to identify small molecule antagonists of the estrogen receptor alpha (ER-alpha) signaling pathway (AID 743069; active = well fitted curve in the direction sought with a large enough effect in the signal ratio in the repeat runs, not every such curve was filed as active; inconclusive = weak or mixed curves, or effect the other way; inactive = no such curve, though single readings can be large or run the other way; the % refers to the signal ratio; note: potency is the fitted concentration of half-maximal effect). In short, it runs like this:
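Antagonist mode: compounds in DMSO were co-added with 17beta-estradiol to ER-alpha-bla HEK293 cells (2% charcoal-stripped serum) and left 18 h at 37C. Reporter inhibition was measured as FRET fluorescence after 2 h LiveBLAzer substrate at room temperature.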

Test [8] has the same target. Nature of the test: qHTS assay to identify small molecule agonists of the estrogen receptor alpha (ER-alpha) signaling pathway (AID 743075; calls by dose curve;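 note: HEK293 GripTite cells with ER-alpha and UAS-driven beta-lactamase reporter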).
Test [9] can be described thus: qHTS assay to identify small molecule antagonists of the estrogen receptor alpha (ER-alpha) signaling pathway using the BG1 cell line (AID 743080; calls by dose curve;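 note: BG1 cells stimulated with 17beta-estradiol alongside compound; nearly all actives have a fitted effect of over 25% in size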; note: potency is the fitted concentration of half-maximal effect). A digest of the protocol:
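Readout is ONE-Glo luminescence, taken 30 min at room temperature after reagent addition, preceded by a CellTiter-Fluor viability read; BG1-Luc-4E2 cells had received compound and 17beta-estradiol for 21.5 h at 37 C.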

For test [10], the target named is Estrogen receptor (Homo sapiens) (UniProt P03372). Nature of the test: qHTS assay to identify small molecule agonists of the estrogen receptor alpha (ER-alpha) signaling pathway using the BG1 cell line (AID 743079). Note: nearly all actives have a fitted effect of over 20% in size. The following applies: BG1Luc4E2 cells, ERE-luciferase agonist, 22 h; activation: at 70.3 µM (top of the series).
Chain of Estrogen receptor (Homo sapiens) (P03372 whole entry, looked up): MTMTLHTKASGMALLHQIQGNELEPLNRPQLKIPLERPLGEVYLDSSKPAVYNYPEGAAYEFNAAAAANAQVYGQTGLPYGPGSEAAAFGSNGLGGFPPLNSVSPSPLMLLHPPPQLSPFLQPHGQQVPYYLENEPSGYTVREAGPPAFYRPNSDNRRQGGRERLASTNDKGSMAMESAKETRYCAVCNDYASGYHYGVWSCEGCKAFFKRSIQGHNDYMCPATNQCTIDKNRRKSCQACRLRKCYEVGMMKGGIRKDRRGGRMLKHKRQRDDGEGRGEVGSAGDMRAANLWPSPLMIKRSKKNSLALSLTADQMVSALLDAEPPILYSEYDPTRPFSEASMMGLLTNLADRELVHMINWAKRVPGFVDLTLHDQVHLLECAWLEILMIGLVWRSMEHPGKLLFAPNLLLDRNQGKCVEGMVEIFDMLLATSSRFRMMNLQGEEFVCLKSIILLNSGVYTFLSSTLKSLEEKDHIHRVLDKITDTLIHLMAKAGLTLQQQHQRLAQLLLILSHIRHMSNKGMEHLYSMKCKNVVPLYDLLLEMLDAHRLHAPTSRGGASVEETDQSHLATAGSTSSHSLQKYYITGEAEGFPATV

Chain of Aromatase (Homo sapiens) (P11511 whole entry, looked up): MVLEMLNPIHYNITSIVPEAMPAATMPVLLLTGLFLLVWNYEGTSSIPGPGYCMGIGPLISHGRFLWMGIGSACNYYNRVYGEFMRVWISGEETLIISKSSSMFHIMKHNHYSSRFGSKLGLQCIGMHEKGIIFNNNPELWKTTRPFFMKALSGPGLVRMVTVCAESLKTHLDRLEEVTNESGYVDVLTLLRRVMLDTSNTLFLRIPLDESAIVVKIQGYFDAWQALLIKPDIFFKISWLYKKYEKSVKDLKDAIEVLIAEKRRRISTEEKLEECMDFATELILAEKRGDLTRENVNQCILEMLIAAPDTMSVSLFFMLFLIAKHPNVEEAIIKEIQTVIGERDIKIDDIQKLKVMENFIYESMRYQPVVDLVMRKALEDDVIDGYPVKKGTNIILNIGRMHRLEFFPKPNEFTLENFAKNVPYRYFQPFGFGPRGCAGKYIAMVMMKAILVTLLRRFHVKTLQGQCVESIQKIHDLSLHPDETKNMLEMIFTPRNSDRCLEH

As to `CCC(C)C(C(=O)OCC[N+](C)(CC)CC)c1ccccc1` (stereo unspecified), the Potency result in [1], in test [2], in [3], in test [4], in [5] and in test [6] was “inactive” in each case.
With `O=C1NC(=O)[C@H]2[C@@H]1[C@@H]1C=C[C@H]2C1`, the Potency result in test [1], in test [2], in [3], in [4], in test [5] and in test [6] was “inactive” throughout.
Take `Cn1cc(NC(=O)c2cc(NC(=O)c3cc(NC=O)cn3C)cn2C)cc1C(=O)NCCC(=N)N`: the Potency entry in test [1], in test [2], in test [3], in test [4], in [5] and in test [6] was “inactive” each time.
As to `CCCCCCCCCCCCCCCCCCCCCCO`, the Potency entry in [1], in test [2], in test [3], in [4], in test [5] and in [6] was “inactive” throughout.
For the molecule `COc1ccccc1N1CCN(CCCC(=O)c2ccc(F)cc2)CC1`, the Potency result in test [1], in [2], in [3], in test [4] and in test [6] was “inactive” each time.
For `CO[C@@]1(NC(=O)C2SC(=C(C(N)=O)C(=O)O)S2)C(=O)N2C(C(=O)O)=C(CSc3nnnn3C)CS[C@@H]21` (stereo partly specified), the Potency entry in test [1], in [2], in test [3], in [4], in [5] and in [6] was “inactive” each time.
As for `Cc1ncc(C[n+]2csc(CCOP(=O)(O)OP(=O)(O)O)c2C)c(N)n1`, the Potency entry in [1], in test [2], in test [3], in test [4], in [5] and in test [6] was “inactive” each time.
In the case of `CCOC(=O)C1=C[C@@H](OC(CC)CC)[C@H](NC(C)=O)[C@@H](N)C1`, the Potency entry in test [1], in [2], in test [3], in test [4] and in test [6] was “inactive” throughout.
Consider `OC1OC[C@@H](O)[C@H](O)[C@@H]1O` (stereo partly specified), for which the Potency entry in test [1], in [2], in [3], in test [4], in test [5] and in test [6] was “inactive” each time.
Regarding `CCCC1C(=O)N2C(N(C)C)=Nc3ccc(C)cc3N2C1=O` (stereo unspecified), the Potency entry in test [1], in test [2], in [3], in test [4], in test [5] and in test [6] was “inactive” in each case.
Turning to `CCN(CC)CCC(=O)N1c2ccccc2Sc2ccc(Cl)cc21`, the Potency was 23.7 µM (active) in test [1] and 26.6 µM (active) in test [2]. Moreover, the Potency result in [7], in [4], in test [8], in [9] and in [6] was “inactive” in each case.
On to `CCCCCCCCCCCCCCCC(=O)OCCC1CCN(CCCN2c3ccccc3Sc3ccc(S(=O)(=O)N(C)C)cc32)CC1`, for which the Potency entry in test [1], in test [2], in [3], in test [4] and in test [6] was “inactive” each time.
`COc1ccc(C[C@H](N)C(=O)N[C@H]2[C@@H](O)[C@H](n3cnc4c(N(C)C)ncnc43)O[C@@H]2CO)cc1`: the Potency is 11.9 µM (active) in [1]; 10.6 µM (active) in test [2]; 4.25 µM [inconclusive] (active) in test [7]; 21.1 µM (active) in test [5]; 11.9 µM (active) in test [6]. In addition, the Potency result in test [4] and in test [8] was “inactive” each time.
Turning to `COC(=O)[C@H]1[C@H]2C[C@@H]3c4[nH]c5ccccc5c4CCN3C[C@H]2C[C@@H](OC(=O)c2cc(OC)c(OC)c(OC)c2)[C@@H]1OC`, the Potency was 26.6 µM (active) in [1]; 2.11 µM (active) and 21.1 µM (active) in [2]; 2.39 µM [inconclusive] (active) in test [7]; 6.68 µM (active) in [9]; 5.96 µM (active) and 29.8 µM (active) in test [6]. The Potency entry in test [4], in test [8], in test [10] and in test [5] was “inactive” throughout.
Take `C=C1CC[C@@H]2[C@](C)(CO)[C@H](O)CC[C@@]2(C)[C@@H]1C/C=C1/C(=O)OC[C@H]1O`: the values for the Potency in [1] and in test [2] were 21.1 µM (active) and 23.7 µM (active), respectively. The Potency entry in test [7], in [4], in test [8], in test [10], in test [5] and in test [6] was “inactive” in each case.
Turning to `CN1CCN(CCC=C2c3ccccc3Sc3ccc(S(=O)(=O)N(C)C)cc32)CC1`, the Potency in test [1] is 13.3 µM (active); in test [2] it was 8.41 µM (active). For the same molecule, the Potency entry in test [7], in [8], in [10] and in test [9] was “inactive” in each case.
`CC(CN1c2ccccc2Sc2ccc(S(=O)(=O)N(C)C)cc21)N(C)C` (stereo unspecified): the Potency in test [1] is 11.9 µM (active); in test [2], 13.3 µM (active). Moreover, the Potency entry in test [7], in [4], in test [8], in test [10], in [9] and in test [5] was “inactive” throughout.
In the case of `Cc1cc(O)c2c(c1)O[C@@]1(C)CC[C@H]3C(C)(C)CCCC34CO[C@@H]2[C@H]41` (stereo partly specified), the Potency in [1] is 18.8 µM (active); in test [2], 13.3 µM (active); in test [9], 26.6 µM (active); in [6], 26.6 µM (active). Moreover, the Potency entry in test [7], in [4], in test [8] and in test [5] was “inactive” throughout.
